Compound activity as filed in PubChem.
TCR act – activators of T cell receptors. 330,000 tested, under 10 active. primary human leukocytes, anti-CD3, IL-2 HTRF, 48 h. AID 504894. Potency, µM (doses to about 9.22 µM), for the others: top-dose activation of IL-2 secretion, hits mostly activators; note: % of control where 0% means no effect
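1) Mix primary human leukocytes, a-CD3 beads and compound. 2) Incubate 48 hr. 3) Add HTRF IL-2 reagents (a-IL-2-K, a-IL-2-d2).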
ClpP mod – qHTS Assay for Activators of ClpP. AID 651965, 2013. hit rate 1.9% among 340,000. Potency, µM (titrated, usually from 57.5 µM), for the others: top-dose activity change, negative = active. purified B. subtilis ClpP, FRET peptide cleavage, 20 min. ATP-dependent Clp protease proteolytic subunit (Bacillus subtilis (strain 168)), P80244; active = well fitted falling curve with a large enough effect; inconclusive = small, poorly fitted or top-dose-only effect; inactive = no such curve, though single readings can be large or run the other way; note: potency is the fitted concentration of half-maximal effect; the source files actives as falling curves though it sought activators and does not explain the sign; nearly all actives have a fitted effect of over 65% in size
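Purified B. subtilis ClpP, 10 microg/mL final in Tris/HCl pH8 with KCl, BSA, glycerol and Tween-20, cleaved an Abz/nitrotyrosine-quenched decapeptide. Fluorescence (ex 320, em 430) was read at 0 and 20 min at room temperature. Delta was normalized to 5.8 microM ADEP and DMSO/no-enzyme controls.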
Sfp inh – blocks B. subtilis Sfp PPTase activity; AID 1490; Q9F4F7; hit rate 3.5% among 310,000; Potency, µM, inactives show largest response in the series, negative = inhibition, actives largely listed as inhibitors; Biochemical Sfp PPTase activity, qHTS;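 note: the enzyme is Sfp with the accession as filed and its product quenches rhodamine fluorescence; potency is the fitted concentration of half-maximal effect; 0% = enzyme reaction without inhibitor and -100% = no enzyme wells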
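After 15 min at room temperature with compound, 15 nM Sfp received 5 uM rhodamine-CoA plus 12.5 uM BHQ-2-ybbR (50 mM Hepes pH 7.6, 10 mM MgCl2). Rate came from the fluorescence difference over 30 min, ex 525/em 598 nm.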
uPA generation – blocks generation of uPA at the cell surface. cell surface uPA generation assay, qHTS. Potency, µM (series often up to 38.3 µM), for the others: top-dose activity change, negative = inhibition, hits mostly inhibitors. hit rate 0.31% among 330,000; active = well fitted inhibition curve with a large enough effect; inconclusive = small, poorly fitted or top-dose-only effect; inactive = no such curve, though single readings can be large or run the other way; tested in mouse RAW 264.7 cells; note: potency is the fitted concentration of half-maximal effect; % is set by controls: 0 for no effect and ±100 for the full control effect; nearly all actives have a fitted effect of over 55% in size
* = called active by the depositor; ? = inconclusive; . = no result shown; [ ] = remark or other dose. A selection: hits, their analogues and other compounds. The true share with any hit is near 4.2%. Unless noted, calls come from the whole dose curve; as a rule, active = well fitted curve in the direction sought with a large enough effect; inconclusive = small, poorly fitted or top-dose-only effect, or another doubt; inactive = no such curve, though single readings can be large; an effect the other way counts as inactive or inconclusive.

SMILES	TCR act	ClpP mod	Sfp inh	uPA generation
CCOC(=O)C(NC(=O)CC)(Nc1nc2c(s1)CCCC2)C(F)(F)F (stereo not drawn)	3%[46.1 µM]	-3%	10%	-5%
NCCCC[C@H](NC(=O)[C@@H]1CCCN1C(=O)[C@H](CO)NC(=O)[C@H](CC(=O)O)NC(=O)CNC(=O)[C@H](CCCN=C(N)N)NC(=O)CN)C(=O)O	.	.	-23%	.
Cc1ccc(N(C)S(=O)(=O)c2ccc(-c3cc(C)no3)s2)cc1	-7%	2%	4%	2.2µM*
CC(CNC(=O)C1CCN(S(=O)(=O)c2ccc3c(ccn3C)c2)CC1)c1ccccc1 (stereo not drawn)	.	-1%	.	.
COc1ccccc1C=CC(=O)C=Cc1ccccc1OC	-9%	28µM*	.	-11%
COc1ccc(NS(=O)(=O)c2ccc3oc(SC)nc3c2)cc1	-4%	.	50µM*	-1%
O=S(=O)(c1ccc(-n2cnnn2)cc1)N1CCN(c2cccc(Cl)c2)CC1	.	-2%	.	.
Cc1c(C(=O)N2CCCCC2)sc(N)c1C#N	-3%	-1%	0%	7%
COc1ccc(/C=N/Nc2nc(=O)[nH]nc2C)cc1OC	-2%	.	19%	-6%
CC(=O)C1=CCC(c2ccccc2Cl)N(S(=O)(=O)c2ccc(C)cc2)C1 (stereo not drawn)	.	-2%	.	.
CN(C)CCCC1(O)c2ccccc2C=Cc2ccccc21	3%[46.1 µM]	28µM*	-9%	-2%
Cc1c(NC(=S)NC(=O)c2cccc3ccccc23)cccc1C(=O)O	0%	1%	-3%	24%
O=S1(=O)CCOCCCN1Cc1cccc(Cl)c1	.	-1%	.	.
CCNC(=O)c1cnc2sc(N3CCCCCC3)nn2c1=O	.	11µM*	.	.
COc1ccccc1/C=C/C(=O)OC(C)CN1CCOCC1 (stereo not drawn)	-3%	32µM*	-1%	-1%
COc1ccc2c(c1)c1ncn(CCN3CCCCC3)c(=O)c1n2C	-1%	16µM*	10%	.
O=[N+]([O-])c1ccccc1-c1ccc(C(=S)N2CCCCC2)o1	2%	0%	25µM*	-6%
CCCSc1nc(-c2ccc(OC)cc2)cc(-c2ccccc2OC)c1C#N	.	4%	.	.
CC(C)(C)NC(=O)CN(C(=O)C1(C)CC(=O)N=C2C=CC=CN21)C1CCCC1 (stereo not drawn)	-3%	?	16%	.
CCc1nc(SCC(=O)c2ccccc2)c2ccccc2n1	-2%	.	-11%	-7%
CC(C)OC(=O)CN1C(=O)S/C(=C/c2ccc(N3CCCCC3)o2)C1=O	8%	-11%	8.9µM*	-5%
COc1cccc(Cn2c(=S)[nH]c3ccc(N4CCOCC4)cc3c2=O)c1	-4%	-5%	-17%	.
CCOC(=O)C1CCN(c2nc(-c3ccccc3)nc3c2oc2ccccc23)CC1	0%	32µM*	-16%	8%
CCNC(=S)N/N=C(\C)c1ccco1	3%	-1%	56µM*	17%
C/C(=N\NC(=S)Nc1cccc(C)c1)c1ccco1	-4%	.	9%	-2%
SMILES	TCR act	ClpP mod	Sfp inh	uPA generation
CN1C(=O)N(CC(=O)Nc2ccc3c(c2)OCO3)C(=O)C12CCCCC2	.	-1%	.	.
c1ccn2c(c1)nc1c2nc2ccccn21	0%	-14%	-6%	.
Cc1nnc(NN)n(N)c1=O	3%	.	10µM*	0%
COc1ccc(C(c2nnnn2CC2CCCO2)N2CCC(C(N)=O)CC2)cc1 (stereo not drawn)	-4%[46.1 µM]	28µM*	26%	4%
[O-]/C(=C(\C(=S)Nc1ccc(Cl)cc1)[n+]1ccccc1)c1ccc(OC(F)F)cc1	-2%	-2%	50µM*	-8%
O=c1c2oc3ccccc3c2n(Cc2cccc(Cl)c2)c(=O)n1Cc1ccc2c(c1)OCO2	.	-27%	.	.
Cc1cccn2c(=O)c(C=Nc3ccc(Cl)cc3)c(NCCO)nc12	-6%[46.1 µM]	28µM*	7%	.
COc1cccc(-c2nnc(-c3ccc4ccccc4c3)o2)c1	2%	14µM*	.	-7%
Cc1cc2nn(-c3cccc4ccccc34)nc2cc1NC(=O)c1cccs1	0%	14µM*	19%	9%
CCCCCC1CC1C(=O)N/N=C/c1ccc(N(C)C)cc1 (stereo not drawn)	0%	35µM*	-16%	3%
O=S(=O)(c1ccccc1)N1CCN(S(=O)(=O)c2ccccc2)C1	2%	1%	-15%	13%
CC(NC(=O)c1nn(C)c2c1CSc1ccccc1-2)c1ccccc1 (stereo not drawn)	.	-1%	.	.
